MPTP inh = permeability transition pore inhibition; 360,000 tested, 1.4% active; inhibition, % at 10 µM; AID 602449; isolated mouse mitochondria, Ca2+ swelling absorbance, 30 min;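 active = inhibition of 50% or more, scaled per plate between neutral and stimulator controls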;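 note: 0% = DMSO wells given calcium and 100% = 1 mM EGTA wells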
FAS-TE inh = inhibitors of human fatty acid synthase thioesterase domain; P49327; recombinant FAS-TE, OMFH fluorogenic substrate, fluorescence endpoint; inhibition, % at 15 µM; 360,000 tested, 0.67% active;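 active = compounds whose normalised, plate-corrected inhibition of enzyme fluorescence in the single-dose primary screen is 50% or more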;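 note: 0% = DMSO with enzyme and 100% = substrate without enzyme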
pCIP destab = lowers stability of the mouse p/CIP coactivator protein. F442A p/CIP-EGFP cells, EGFP fluorescence, 16 h. decrease of EGFP signal, % at 10 µM. 290,000 tested, 0.01% active;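 active = EGFP signal decrease of at least 30% at 10 µM or well 3 SD below plate mean, unless failing retest; inactive = the rest, including hits failing retest or dose response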
Target sequence (Q05BA5 1-1403): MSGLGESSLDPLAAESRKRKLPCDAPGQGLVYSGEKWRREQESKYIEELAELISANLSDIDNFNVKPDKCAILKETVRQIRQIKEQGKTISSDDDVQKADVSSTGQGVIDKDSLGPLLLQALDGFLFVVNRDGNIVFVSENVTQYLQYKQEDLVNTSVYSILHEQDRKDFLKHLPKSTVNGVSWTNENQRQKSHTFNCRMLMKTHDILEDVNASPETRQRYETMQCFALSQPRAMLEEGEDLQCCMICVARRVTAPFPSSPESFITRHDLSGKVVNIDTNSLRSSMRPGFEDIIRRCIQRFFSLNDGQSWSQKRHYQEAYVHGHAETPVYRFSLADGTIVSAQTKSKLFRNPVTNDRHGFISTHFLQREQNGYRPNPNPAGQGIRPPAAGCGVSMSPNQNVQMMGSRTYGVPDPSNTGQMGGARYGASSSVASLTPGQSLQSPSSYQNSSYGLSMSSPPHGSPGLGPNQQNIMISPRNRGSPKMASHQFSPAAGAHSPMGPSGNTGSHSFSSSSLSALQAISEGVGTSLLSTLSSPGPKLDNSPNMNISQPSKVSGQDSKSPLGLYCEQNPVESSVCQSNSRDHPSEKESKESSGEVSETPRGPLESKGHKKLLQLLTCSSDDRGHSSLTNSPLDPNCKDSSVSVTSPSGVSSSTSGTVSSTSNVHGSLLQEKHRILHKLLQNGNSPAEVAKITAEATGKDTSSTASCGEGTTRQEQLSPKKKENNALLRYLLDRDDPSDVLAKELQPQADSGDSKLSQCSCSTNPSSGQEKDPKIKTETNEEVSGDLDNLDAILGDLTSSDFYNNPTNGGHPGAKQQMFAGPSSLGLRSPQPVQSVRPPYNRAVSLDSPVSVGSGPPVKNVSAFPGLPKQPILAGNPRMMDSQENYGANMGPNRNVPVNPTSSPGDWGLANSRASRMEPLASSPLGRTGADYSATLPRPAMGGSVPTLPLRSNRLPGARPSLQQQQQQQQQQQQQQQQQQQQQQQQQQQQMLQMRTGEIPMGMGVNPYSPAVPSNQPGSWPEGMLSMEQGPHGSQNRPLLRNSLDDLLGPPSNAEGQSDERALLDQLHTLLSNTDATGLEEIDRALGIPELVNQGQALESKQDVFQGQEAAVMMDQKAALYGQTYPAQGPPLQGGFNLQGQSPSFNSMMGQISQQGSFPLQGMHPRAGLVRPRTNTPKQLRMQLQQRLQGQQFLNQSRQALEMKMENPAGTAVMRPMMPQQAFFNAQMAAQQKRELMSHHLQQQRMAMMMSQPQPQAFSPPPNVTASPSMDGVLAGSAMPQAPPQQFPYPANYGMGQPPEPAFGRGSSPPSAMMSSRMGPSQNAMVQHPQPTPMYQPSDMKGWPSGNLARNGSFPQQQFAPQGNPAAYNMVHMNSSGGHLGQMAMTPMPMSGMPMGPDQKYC
MIN6 prolif-1 = MIN6 beta-cell proliferation induction; MIN6 cells proliferation, ATPlite luminescence, 48 h; cells starved in 0.2% serum; 100% = growth in 10% serum; proliferation, % at 10 µM; 330,000 tested, 0.29% active;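 active = compounds whose signal lies at least 3.5 SD above the mean of all wells on their plate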;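 note: 0% = DMSO-treated cells in low-serum medium and 100% = 10% serum control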
NR3A LBD binder = modulators (binders) of human NR3A ligand-binding domain | NR3A LBD differential scanning fluorimetry, Tm shift; 0% = protein alone, 100% = glycine-bound protein | 340,000 tested, 2.5% active | Tm shift relative to glycine control, % at 25 µM;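 active = melting temperature shift of at least 10% of the positive control shift, at one fixed dose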
MIN6 prolif-2 = MIN6 beta-cell replication induction, confirmed | shares compounds with MIN6 prolif-1 | MIN6 beta-cell proliferation, ATPlite luminescence, 48 h; cells kept in 0.2% serum; scaled between 0.2% and 10% serum | proliferation increase, % at 50 µM | 920 tested, under 10 active | AID 463095;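 active = proliferation increase above 40% at any of the four tested concentrations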
Numbers without * were called inactive; nt = not tested or not shown. Compounds with a hit are over-represented: about 4.1% of the library has one in this group of screens.

SMILES	MPTP inh	FAS-TE inh	pCIP destab	MIN6 prolif-1	NR3A LBD binder	MIN6 prolif-2
NS(=O)(=O)c1cc(C(=O)OCC(=O)Nc2ccc(N3CCCCC3)cc2)ccc1Cl	1.3	1.1	1.1	-1.2	-2.4	nt
O=C1CN(S(=O)(=O)c2ccccc2)c2ccccc2N1	-0.8	0.2	-7.3	13.2*	-1.5	-1.3
O=C(CSc1nncn1-c1cccnc1)N(c1ccccc1)c1ccccc1	-1.9	-6.1	-6.5	-1.1	-0.6	nt
NC(=S)NN=Cc1c[nH]c2nccnc12	-3.6	-7.3	nt	nt	nt	nt
CCNC(=S)Nc1cc(C)ccn1	-3.9	-1.4	-2.4	0.0*	-9.9	2.1
CC(C)C(=O)Nc1ccc(C(=O)Nc2ccc(Br)cc2F)cc1	-1.3	-5.2	10.2	-1.4	-5.1	nt
CCOC(=O)C(OC(=O)c1sc(=S)n(C)c1C)C(C)=O (stereo not given)	-2.3	-1.6	45.7	-2.0	-0.2	nt
CC1(C(=O)Nc2cnc3ccccc3c2)CCN1C(=O)c1ccccc1CCc1ccccc1 (stereo not given)	0.3	25.6	nt	nt	nt	nt
O=C1CC(C(=O)Nc2ccc(Cl)cc2)n2ncnc2N1 (stereo not given)	0.2	-6.5	-10.8	-1.3	1.2	nt
O=C(Nc1ccccc1C(=O)O)c1cccc(NS(=O)(=O)c2ccc(Br)cc2)c1	0.2	6.6	0.1	nt	7.6	nt
COc1ccccc1N1CCN(C(=O)CN(C)S(=O)(=O)c2ccc3c(c2)c(=O)n(C)c(=O)n3C)CC1	-4.4	-1.8	6.2	6.9*	-1.9	-1.4
COc1ccc(S(=O)(=O)N2CCOCC2)cc1NC(=O)c1c(C)noc1C	-0.8	-7.3	nt	nt	nt	nt
C/C(=N\NC(=O)c1ccccn1)C12CC3CC(CC(C3)C1)C2	1.6	0.5	-12.4	6.6*	0.7	-5.4
COc1ccccc1CNC(=O)CSc1ccc(-c2cccs2)nn1	-1.0	-0.8	0.1	7.8*	0.8	-2.5
CCOc1ccccc1C(=O)NCC(=O)Nc1ncccc1C	-1.0	-4.0	nt	11.8*	-2.0	-0.8
Cc1cc(NC(=O)CS(=O)(=O)c2cn(Cc3cccc(C(F)(F)F)c3)c3ccccc23)no1	3.3	14.0	nt	nt	nt	nt
CCOc1ccc(Nc2nc(C)cc(C)c2C#N)cc1	0.3	-8.1	5.6	6.3*	1.5	2.3
CC(C)CCNC(=O)COC(=O)/C=C/c1ccc2ccccc2n1	-2.3	-1.7	9.2	7.2*	-1.6	-2.3
CC(C)c1nc2n[nH]c(N)c2c2c1CCCC2	-7.1	-8.9	-8.4	6.1*	-0.6	7.0
NC(=O)CSc1nc2c(sc3ccccc32)c(=O)n1CCCC(=O)NCC1CCCO1 (stereo not given)	1.0	-5.3	-11.7	-0.5	1.1	nt
CC(C)c1ccc(CN2CCC(n3nccc3NC(=O)C3CCCC3)CC2)cc1	1.7	-3.1	nt	nt	nt	nt
Oc1ccc(Cl)cc1CNc1ccccn1	0.5	3.1	-8.1	-1.9	0.0	nt
CC1c2ccccc2-c2ccccc2N1C (stereo not given)	-0.9	-6.2	nt	nt	1.1	nt
CC(=O)Nc1cccc(-c2ccnc3c2CC(C(=O)NCc2cccs2)O3)c1 (stereo not given)	0.9	-9.5	nt	nt	nt	nt
CN(C)C(/C=C/Nc1cccc([N+](=O)[O-])c1)=C(C#N)C#N	-2.3	1.8	11.9	8.1*	4.4	0.9
SMILES	MPTP inh	FAS-TE inh	pCIP destab	MIN6 prolif-1	NR3A LBD binder	MIN6 prolif-2
O=C(Nc1ccc(F)cc1F)Nc1ccc(F)cc1F	17.0	-9.0	-20.5	-4.5	-2.4	nt
CC1(C(=O)NS(=O)(=O)c2ccc(Cl)cc2)CCN1C(=O)c1ccccc1 (stereo not given)	-0.6	-7.3	nt	nt	nt	nt
CCOC(=O)C1=C(C)NC(=O)NC1c1ccc(OC(=O)c2ccco2)c(OC)c1 (stereo not given)	1.2	-1.8	-14.5	4.7*	0.8	-4.4
CCC(=O)Nc1nnc(SCCN2CCOCC2)s1	2.1	-7.3	0.7	-2.4	-0.3	nt
O=C(O)c1ccccc1SC1CC(=O)N(C2CCCCC2)C1=O (stereo not given)	-0.7	-6.4	7.6	9.9*	0.2	-6.4
COC(=O)c1ccccc1NC(=O)c1cc(-c2ccc(C)cc2)on1	-0.9	0.5	8.1	8.3*	2.9	0.3
COc1ccc(-c2nnc(SCC(=O)N3CCOCC3)o2)cc1OC	-0.8	-5.9	-3.5	8.5*	-0.8	2.1
COc1cc([N+](=O)[O-])ccc1NC(=O)c1cccc(NC(=O)C(C)C)c1	6.2	15.8	-8.7	7.8*	-3.3	-3.2
CC12CCCCN1CCCc1c2[nH]c2ccccc12 (stereo not given)	-0.3	-5.2	-21.7	5.5*	2.9	-6.2
CCOc1ccccc1NC(=O)Cn1c(=O)c(OCC)nc2cnccc21	0.3	-3.1	7.7	11.8*	1.8	1.4
Cc1cc(NC(=O)CCC(=O)N(CC(C)C)C(C(=O)NC(C)(C)C)c2ccccc2Cl)no1 (stereo not given)	-0.2	1.1	0.6	6.7*	1.2	-3.4
CCn1c(=O)[nH]c(=O)c2c(N)c(C(=O)c3cc(F)ccc3F)sc21	1.5	2.7	-1.0	9.1*	-1.3	1.7
Cc1ccc(N2CN(S(=O)(=O)c3cccc([N+](=O)[O-])c3)c3nc4ccccc4nc32)cc1	5.9	24.9	-11.8	-1.9	-0.3	nt
O=C(Nc1cccc2cccnc12)c1ccc(Cl)cc1	0.1	18.6	13.0	5.9*	1.6	-5.1
Nc1ncnc(Nc2ccc(F)cc2)n1	0.3	-16.1	-22.3	3.0	0.8	nt
COCCNC(=O)/C(C#N)=C1\N=C(NC(=O)c2cccs2)c2ccccc21	5.7	-7.2	-243.4	3.7	5.7	nt
COc1ccc(/C=C/C(=O)Nc2cc(S(=O)(=O)N3CCOCC3)ccc2N2CCCC2)cc1OC	-3.1	2.5	-12.8	7.3*	-0.9	1.0
COc1cccc(/C=C2\SC(=S)N(CCC(=O)Nc3ccc(O)cc3)C2=O)c1	-0.8	9.2	-10.0	-2.8	5.3	nt
CCC(C)Sc1nc2c(cnn2-c2ccc(C)cc2)c(=O)[nH]1 (stereo not given)	0.7	-1.8	-4.6	9.6*	-2.5	8.0
Cc1ccc(C(c2sc3ncnn3c2O)N2CCC(C)CC2)cc1 (stereo not given)	1.0	-40.4	-2.5	11.6*	-1.1	-2.2
CC(=O)OC[C@@H]1CN(Cc2ccccc2)C[C@H](n2cnc3c(Nc4ccccc4)ncnc32)O1	0.1	2.6	nt	nt	nt	nt
CCC(C)NC(=O)CCSc1ccc(C)cc1 (stereo not given)	2.4	-5.8	-2.5	0.0*	0.7	0.7
CCOc1nc2cnccc2n(CC(=O)Nc2ccccc2C(=O)OC)c1=O	-0.5	-1.0	-5.9	14.1*	-1.9	1.2
COc1ccc(/C=C/C(=O)C(C)(C)C)cc1OC	0.5	-5.4	8.7	6.6*	-5.1	0.9
COc1ccc(OC)c(S(=O)(=O)NC(=O)C2(C)CCN2C(=O)C2(c3ccc(Cl)cc3)CC2)c1 (stereo not given)	-2.0	-4.3	nt	nt	nt	nt
O=S(=O)(Nc1ccc(Nc2ccccc2)cc1)c1ccc(F)cc1	4.4	15.9	nt	-5.5	-2.3	nt

Screening data from PubChem BioAssay.
